Data on nine compounds can be found in PubChem BioAssay.

A short description of assay [1]: optical density shifts of acrAB sulA E. coli – strain DRC41, OD650, 48 h, E. coli filamentation inducer project, primary screen (AID 1152).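 Also: E. coli MC1000 strain DRC41 lacking acrAB efflux pump and sulA.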 The note with it: higher = more signal, called active from +8 up or from −8 down.
Assay [2] can be described thus: probe aLefty1 binding on compound microarray – biochemical, small-molecule microarray, 635/667 nm fluorescence, primary screen (AID 1153).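 Also: score merges spot fluorescence with signal-to-noise ratio from the scanned slide images.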 The note with it: higher = more signal.
The nature of assay [3]: plasmodial surface anion channel blockers, osmotic lysis – cell-based, P. falciparum Indochina, OD700, 1 h, primary screen (AID 1154). To be noted: P. falciparum Indochina infected RBC osmotic lysis, higher = more signal, called active from +8 up or from −8 down.
A short description of assay [4]: plasmodial surface anion channel blockers, osmotic lysis – cell-based, P. falciparum Indochina, OD700, 2 h, primary screen (AID 1155).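 Also: lysis reports solute entry through the parasite surface anion channel PSAC.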 The note with it: P. falciparum Indochina infected erythrocytes, higher = more signal, called active from +8 up or from −8 down.
The nature of assay [5]: changes in parasitized red cell lysis, either direction – P. falciparum Indochina, OD700, 3 h, PSAC antagonist project, primary screen (AID 1156). To be noted: P. falciparum-infected erythrocytes, osmotic lysis, higher = more signal, called active from +8 up or from −8 down.
The nature of assay [6]: plasmodial surface anion channel blockers, osmotic lysis – cell-based, P. falciparum Indochina, OD700, 18 h, primary screen (AID 1157). The note with it: P. falciparum Indochina infected erythrocytes, osmotic lysis OD700, 18 h; higher = more signal, called active from +8 up or from −8 down.
Assay [7] can be described thus: S6 kinase pathway phospho-S6 level changes – cell-based, A549, cytoblot, luminescence, serum-stimulated, primary screen (AID 1158).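 Also: serum-stimulated A549 lung adenocarcinoma cells; signal is phosphorylated S6 detected by cytoblot immunostaining with HRP secondary.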 To be noted: 5 h, higher = more signal.
The target of assay [8] is NADPH oxidase 2 (Homo sapiens) (UniProt P04839). The assay can be described thus: compounds shifting NOX2 Amplex Red fluorescence – cell-based, HEK293-NOX2, PMA-stimulated, NOX inhibitor project, primary screen (AID 1159). Also: test concentration not given here. To be noted: 45 min, higher = more signal, called active from +8 up or from −8 down.
Assay [9] deals with NADPH oxidase 4 (Homo sapiens) (UniProt Q9NPH5). The assay can be described thus: compounds shifting NOX4 Amplex Red fluorescence – cell-based, HEK293-NOX4, tetracycline-induced, NOX inhibitor project, primary screen (AID 1160). The note with it: HEK293-NOX4, Amplex Red H2O2 fluorescence, 45 min; higher = more signal, called active from +8 up or from −8 down.
Assay [10] addresses NADPH oxidase 5 (Homo sapiens) (UniProt Q96PH1). The assay can be described thus: compounds shifting NOX5 Amplex Red fluorescence – cell-based, HEK293-NOX5, NOX inhibitor project, primary screen (AID 1161). To be noted: HEK293-NOX5, ionomycin, 45 min, higher = more signal.

The structures appear in SMILES notation. Values joined by “and” are separate entries in the source; they are usually repeats but may differ in a detail not shown here. Equal values may be shown once. Active and inactive are the calls of the source.

Chain of NADPH oxidase 5 (Homo sapiens) (Q96PH1 whole entry, looked up): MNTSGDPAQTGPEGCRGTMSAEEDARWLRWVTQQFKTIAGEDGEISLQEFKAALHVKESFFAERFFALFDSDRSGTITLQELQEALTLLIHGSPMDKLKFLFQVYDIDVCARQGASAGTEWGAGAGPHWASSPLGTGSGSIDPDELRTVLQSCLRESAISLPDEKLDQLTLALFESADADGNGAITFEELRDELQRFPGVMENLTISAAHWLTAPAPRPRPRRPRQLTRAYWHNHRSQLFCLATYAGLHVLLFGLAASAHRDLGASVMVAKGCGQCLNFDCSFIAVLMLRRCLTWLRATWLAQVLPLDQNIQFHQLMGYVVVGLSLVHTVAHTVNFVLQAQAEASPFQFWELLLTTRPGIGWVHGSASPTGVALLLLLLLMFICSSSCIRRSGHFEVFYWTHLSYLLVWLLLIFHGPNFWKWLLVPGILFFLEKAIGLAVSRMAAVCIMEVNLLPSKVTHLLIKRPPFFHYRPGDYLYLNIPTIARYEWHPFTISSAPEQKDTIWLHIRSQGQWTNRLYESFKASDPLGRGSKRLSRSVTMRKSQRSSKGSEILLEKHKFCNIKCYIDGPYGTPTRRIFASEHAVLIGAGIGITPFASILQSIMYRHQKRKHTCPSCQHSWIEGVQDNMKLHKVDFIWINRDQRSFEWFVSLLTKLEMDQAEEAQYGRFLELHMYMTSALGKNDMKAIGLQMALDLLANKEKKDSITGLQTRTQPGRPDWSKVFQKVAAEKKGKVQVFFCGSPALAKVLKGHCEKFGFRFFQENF
Chain of NADPH oxidase 2 (Homo sapiens) (P04839 whole entry, looked up): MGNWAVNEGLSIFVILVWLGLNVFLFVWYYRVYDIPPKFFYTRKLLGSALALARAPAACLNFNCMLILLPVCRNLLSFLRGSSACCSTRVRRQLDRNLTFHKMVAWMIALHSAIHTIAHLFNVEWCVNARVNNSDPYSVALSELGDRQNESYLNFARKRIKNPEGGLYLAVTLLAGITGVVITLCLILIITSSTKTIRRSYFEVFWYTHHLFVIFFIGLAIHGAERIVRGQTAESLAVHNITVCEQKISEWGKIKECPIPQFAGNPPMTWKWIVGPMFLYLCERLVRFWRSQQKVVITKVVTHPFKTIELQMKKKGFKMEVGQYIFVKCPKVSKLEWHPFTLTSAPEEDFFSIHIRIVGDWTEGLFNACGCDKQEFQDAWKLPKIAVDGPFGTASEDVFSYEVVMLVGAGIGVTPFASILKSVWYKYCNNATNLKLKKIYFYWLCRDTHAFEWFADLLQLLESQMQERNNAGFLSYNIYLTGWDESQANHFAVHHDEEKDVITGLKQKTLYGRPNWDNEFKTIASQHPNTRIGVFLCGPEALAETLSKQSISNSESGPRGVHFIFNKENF
Chain of NADPH oxidase 4 (Homo sapiens) (Q9NPH5 whole entry, looked up): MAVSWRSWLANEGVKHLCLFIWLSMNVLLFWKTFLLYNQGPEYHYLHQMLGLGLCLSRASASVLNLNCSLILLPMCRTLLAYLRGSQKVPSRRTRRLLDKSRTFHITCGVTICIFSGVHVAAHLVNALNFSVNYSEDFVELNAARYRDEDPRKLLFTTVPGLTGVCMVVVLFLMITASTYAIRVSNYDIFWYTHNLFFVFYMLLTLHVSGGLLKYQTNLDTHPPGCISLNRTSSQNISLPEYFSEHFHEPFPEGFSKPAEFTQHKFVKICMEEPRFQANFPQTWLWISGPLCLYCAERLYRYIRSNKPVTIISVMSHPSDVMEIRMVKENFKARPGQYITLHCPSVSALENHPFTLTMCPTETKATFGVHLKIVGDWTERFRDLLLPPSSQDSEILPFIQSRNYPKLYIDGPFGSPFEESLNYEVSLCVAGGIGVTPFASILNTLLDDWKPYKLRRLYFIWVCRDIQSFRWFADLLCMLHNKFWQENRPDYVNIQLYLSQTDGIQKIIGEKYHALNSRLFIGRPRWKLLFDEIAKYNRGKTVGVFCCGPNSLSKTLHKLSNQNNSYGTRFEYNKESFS

Take `C=C[C@H](OC)[C@@H](O)c1ccc(O)c(F)c1`: the z-score in [1] is -0.809 (inactive) and 0.573 (inactive); in assay [3] it was -0.0463 (inactive) and 0.351 (inactive); in assay [4], 0.125 (inactive) and 0.702 (inactive); in [5], -0.389 (inactive) and -0.0295 (inactive); in assay [6], -0.138 (inactive) and 0.403 (inactive); in assay [7] it was -0.141 and 0.723. The z-score in [8] was -1.01 (inactive) and -0.872 (inactive); in [9] it was -0.137 (inactive) and -0.407 (inactive); in [10] it was 0.0933 and -0.503. In addition, in assay [2], the composite z-score was -0.266 and -0.148.

For `CCN1C(=O)[C@H]2[C@H]3[C@H](O)[C@H](O)CC(=NOC)[C@@H]3CC[C@H]2C1=O`, the z-score was -0.589 (inactive) in [1]; 0.637 (inactive) in assay [3]; 0.628 (inactive) in [4]; 0.47 (inactive) in assay [5]; 0.269 (inactive) in [6]; 0.815 in assay [7]. Also, the z-score in [8] is -0.0884 (inactive); in assay [9], 0.545 (inactive); in assay [10], -0.274. The composite z-score in assay [2] is -0.0654.

For `C=CCN(C(=O)C1N(CCOCCO)C(=O)C2C(C(=O)O)C3C=CC21O3)c1ccc(OC)cc1` (stereo not given), the z-score in assay [1] is 0.168 (inactive) and 0.839 (inactive); in assay [3], -0.586 (inactive) and -1.15 (inactive); in assay [4], 0.0933 (inactive) and -0.0778 (inactive); in assay [5], -1.1 (inactive) and -0.285 (inactive); in [6] it was -0.0612 (inactive) and -0.161 (inactive); in [7] it was 1.4 and -0.338. The z-score in assay [8] is 0.073 (inactive) and 0.856 (inactive); in assay [9], -0.509 (inactive) and -0.782 (inactive); in assay [10], 0.624 and -0.275. The composite z-score in [2] was -0.262 and -0.243.

Regarding `CC(C)C(=O)N[C@@H]1CCCN1C(=O)C=Cc1ccccc1`, the z-score was 0.214 (inactive) in [1]; -0.272 (inactive) in assay [3]; 0.274 (inactive) in [4]; -0.77 (inactive) in [5]; -0.241 (inactive) in assay [6]; -0.685 in [7]. In addition, the figures for the z-score in assay [8], in assay [9] and in assay [10] were -0.457 (inactive), 0.53 (inactive) and 0.434, respectively. In addition, the composite z-score in assay [2] is -0.101.

Regarding `CC(CO)N1C(=O)[C@@H]2C3C(=O)OCCC=C[C@H]3OC23C=CCN(Cc2ccccc2)C(=O)[C@@H]13` (stereo not given in full), the z-score in assay [1] is 0.697 (inactive) and 0.925 (inactive); in [3], 3.31 (inactive) and 0.464 (inactive); in assay [4], 1.11 (inactive) and 0.0933 (inactive); in [5], 1.21 (inactive) and 1.05 (inactive); in assay [6], 0.403 (inactive) and 0.258 (inactive); in assay [7], -0.388 and -0.526. The z-score in [8] is 1.26 (inactive) and 1.71 (inactive); in assay [9] it was 1.09 (inactive) and -0.409 (inactive); in [10], 2.15 and 2.85. For the same compound, the composite z-score in assay [2] is -0.0162 and 0.132.

In the case of `COC(=O)c1c2oc(c1C(=O)OC)C(=O)N[C@@H](Cc1ccccc1)Cn1cc(nn1)C1(CCCCC1)NC(=O)N[C@H](CO)CC2`, the z-score in assay [1] is 2.62 (inactive) and 1.74 (inactive); in [3] it was 1.36 (inactive) and 4.41 (inactive); in assay [4], 0.431 (inactive) and 1.49 (inactive); in assay [5], 0.557 (inactive) and 0.593 (inactive); in assay [6] it was 0.454 (inactive) and 0.801 (inactive); in [7], 0.427 and 0.173. Moreover, the z-score is 0.432 (inactive) and 0.428 (inactive) in [8]; 1.67 (inactive) and -1.49 (inactive) in assay [9]; 0.922 and -2.52 in [10]. The composite z-score in assay [2] was 0.391 and 0.0455.

Turning to `C=CC[C@@H](O)c1ccc(O)c2ccccc12`, the z-score in assay [1] was 1.07 (inactive) and -0.266 (inactive); in assay [3], 0.964 (inactive) and 0.883 (inactive); in assay [4], 0.263 (inactive) and 0.49 (inactive); in assay [5], -0.379 (inactive) and -0.519 (inactive); in assay [6], 0.131 (inactive) and 0.548 (inactive); in assay [7], -0.241 and 0.206. Moreover, the z-score in assay [8] is -5.68 (inactive) and -5.98 (inactive); in assay [9], -1.28 (inactive) and -1.66 (inactive); in assay [10], 1.61 and 0.954. Further, the composite z-score in [2] was 0.113 and 0.176.

For the compound `CC(C)CON=C1C[C@@H](O)[C@@H](O)[C@@H]2[C@@H]3C(=O)N(c4cccc(Oc5ccccc5)c4)C(=O)[C@@H]3CC[C@H]12`, the z-score in [1] is 0.525 (inactive); in assay [3] it was -0.436 (inactive); in assay [4], 0.0644 (inactive); in assay [5], 0.388 (inactive); in assay [6], 0.158 (inactive); in assay [7], -0.157. Moreover, the results for the z-score in [8], in assay [9] and in assay [10] were -0.831 (inactive), 0.11 (inactive) and -0.144, respectively. For the same compound, the composite z-score in assay [2] was -0.298.

Consider `COCn1c2ccccc2c2nnc(C(C)=O)nc21`, for which the z-score in assay [1] is -1.46 (inactive) and -0.426 (inactive); in assay [3], 1.91 (inactive) and 0.558 (inactive); in [4], -0.781 (inactive) and -1.09 (inactive); in assay [5], 0.68 (inactive) and 1.07 (inactive); in assay [6], -1.28 (inactive) and -1.44 (inactive); in assay [7], 2.52 and 1.53. The z-score in [8] was -0.424 (inactive) and -0.738 (inactive); in assay [9] it was -0.773 (inactive) and -0.0619 (inactive); in [10], -2.97 and -3.35. The composite z-score in assay [2] was -0.103 and -0.0111.
